{
  "source": "PubChem BioAssay (NCI)",
  "note": "About 83,000 compounds went through this panel and 20% of them were active in at least one assay; those are over-represented in the sample as a whole.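 Growth was measured after 48 h exposure to one concentration of compound in 96-well plates. Values under 10 count as active.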 A number with no mark means an inactive call. Active and inactive are the calls of the source.",
  "data": [
    {"tested_on": "NCI/ADR-RES ovarian", "assay": "NCI-60 one-dose screen, 48 h (100 = growth as untreated, 0 = no growth, -100 = all killed)", "details": "10 µM unless noted", "values": [
      {"smiles": "C=CN(C(=O)N1CCN(c2cc3c(cc2F)c(=O)c(C(=O)O)cn3C2CC2)CC1)c1nc(-c2ccccc2)cs1", "growth": "103%"},
      {"smiles": "CNCCCNc1nc2ccccc2c2c(=O)c3cc(Cl)ccc3sc12", "growth": "44.3%"},
      {"smiles": "CCOC(=O)C1=C(CCl)N(C)C(=O)NC1c1ccc2c(c1)OCO2", "note": "(stereo not given)", "growth": "72%"},
      {"smiles": "COc1ccc(C2[C@@H](Cl)C(=O)N2c2cc(OC)c(OC)c(OC)c2)cc1Cl", "note": "(stereo not given in full)", "growth": "18%"},
      {"smiles": "Cn1cc(-c2nonc2-c2c[nH]c3ccccc23)c2cc(Br)ccc21", "growth": "29.3%"},
      {"smiles": "COc1cc2c3c(c4c5ccccc5[nH]c4c2c(OC)c1OC)C(=O)N(CCN1CCCCC1)C3=O", "growth": "24.6%"},
      {"smiles": "COC(=O)/C(CCC=C(C)C)=C1\\[C@@H](OC(C)=O)C[C@@]2(C)[C@H]1C/C(=N/O)[C@H]1[C@@]3(C)CC/C(=N\\O)[C@@H](C)[C@@H]3CC[C@@]12C", "growth": "102%"},
      {"smiles": "Cc1[nH]n(-c2cccc(Cl)c2)c(=O)c1/C=C1\\C=c2ccccc2=CC1=O", "growth": "75.3%"},
      {"smiles": "CCN(CC)CCn1c2ccc(OC)cc2c2sc3cc(O)ccc3c(=O)c21", "growth": "27.6%"},
      {"smiles": "C=C1C(=O)O[C@H]2[C@H]1CC/C(COC(=O)NCc1ccc(Cn3c(=O)sn(-c4ccc(I)cc4)c3=O)cc1)=C\\CC[C@@]1(C)O[C@@H]21", "growth": "106%"},
      {"smiles": "CS(=O)(=O)Nc1cc(-c2ccc3ncnc(Nc4ccc5c(cnn5Cc5ccncc5)c4)c3c2)cnc1Cl", "growth": "88.2%"},
      {"smiles": "COc1ccc2cc(C(=O)N3CCC([C@@H](C)C(=O)NCc4ccc5c(c4)OCO5)CC3)[nH]c2c1", "growth": "38.3% [50 µM]"},
      {"smiles": "Nc1ncccc1O", "growth": "77%"},
      {"smiles": "CC1(C)CC[C@]2(CO)CC[C@]3(C)[C@](O)([C@H](O)C[C@@H]4[C@@]5(C)CCCNC(C)(C)[C@@H]5CC[C@]43C)[C@@H]2C1", "growth": "100%"},
      {"smiles": "CN(C)CCC(=O)C1CC1", "growth": "98.3%"},
      {"smiles": "CCCc1cc(=O)oc2c(C(=O)CC(C)C)c(O)c(CC=C(C)C)c(O)c12", "growth": "0.191% (active)"},
      {"smiles": "CSc1ccc2c3c(n(CCCn4ccnc4)c(=O)c2c1)-c1ccccc1C3=O", "growth": "35.4%"},
      {"smiles": "O=c1oc2ccccc2cc1-c1nn(-c2ccccc2)cc1-c1nn[nH]n1", "growth": "102%"},
      {"smiles": "COc1ccc(-c2cc(C(=O)N3N=C(c4ccc(N)cc4)CC3c3ccc(Cl)cc3)c3ccccc3n2)cc1", "note": "(stereo not given)", "growth": "25.5%"},
      {"smiles": "COc1cc(/C=C/c2cn[nH]c2-c2ccc(C)cc2)cc(OC)c1OC", "growth": "16.7%"},
      {"smiles": "COc1ccc(Nc2ncc(I)c(NCCCNC(=O)C3CCC3)n2)cc1", "growth": "22.2%"},
      {"smiles": "CN1CCOCCN(C)Cc2ccc3ccc(cc3c2)CN(C)CCOCCN(C)Cc2ccc3ccc(cc3c2)C1", "growth": "83.5%"},
      {"smiles": "S=c1ccnc[nH]1", "growth": "100%"},
      {"smiles": "c1ccc2cc(Cn3cc(CSc4nc5ccccc5s4)nn3)ccc2c1", "growth": "96.9%"},
      {"smiles": "O=C(O)c1cn(C2CC2)c2cc(N3CCN(C(=O)N4CCOCC4)CC3)c(F)cc2c1=O", "growth": "105%"},
      {"smiles": "O=C(NCCN1CCOCC1)OCc1ccc2c(Cl)cc(Cl)c(O)c2n1", "growth": "5.25% (active)"},
      {"smiles": "O=C(/C=C/c1ccccc1)c1ccc(-n2cc(CN3CCN(c4cc5c(cc4F)c(=O)c(C(=O)O)cn5C4CC4)CC3)nn2)cc1", "growth": "87%"},
      {"smiles": "Cc1cc(NCCCNc2ccnc3cc(Cl)ccc23)nc(Nc2ccc(C(=O)N3CCCCC3)cc2)n1", "growth": "75.6%"},
      {"smiles": "CC/C(=C(/c1ccc(O)cc1)c1ccc(OCCN2CCCCC2)cc1)c1ccc(OC)cc1", "growth": "77.6%"},
      {"smiles": "O=C(Nc1cccnc1Nc1ccccc1)c1cn(Cc2cccc(Oc3ccccc3)c2)nn1", "growth": "33.8%"},
      {"smiles": "Clc1cccc(C2Cc3cnccc3-c3[nH]c4ccncc4c32)c1", "note": "(stereo not given)", "growth": "47.7%"},
      {"smiles": "C=C1C(=O)O[C@H]2[C@H]1CC/C(COC(=O)NCc1ccc(Cn3c(=O)sn(-c4ccccc4)c3=O)cc1)=C\\CC[C@@]1(C)O[C@@H]21", "growth": "106%"},
      {"smiles": "O=C(NCCCCCCNC(=O)OCc1ccc2c(Cl)cc(Cl)c(O)c2n1)OCc1ccc2c(Cl)cc(Cl)c(O)c2n1", "growth": "-12.5% (active)"},
      {"smiles": "C/C(Cc1ccc(Cl)cc1)=C(\\c1ccc(OCCN2CCCCCC2)cc1)c1ccc(OC(=O)c2ccccc2)cc1", "growth": "47%"},
      {"smiles": "CC(O)CNC(Cc1ccccc1)c1ccc2c(c1)OCO2", "note": "(stereo not given)", "growth": "94.7%"},
      {"smiles": "OC1(c2ccccc2)c2ccccc2N(c2ccccc2)c2ccc(Cl)cc21", "note": "(stereo not given)", "growth": "14.8%"},
      {"smiles": "O=C(Cc1ccc(/C=C/C(=O)c2ncc[nH]2)cc1)Nc1cc(F)c(F)c(F)c1", "growth": "66.5%"},
      {"smiles": "C/C(=N\\Nc1ccccc1)c1ccc(NC2=CC(=O)c3ccccc3C2=O)cc1", "growth": "54%"},
      {"smiles": "O=S(=O)(Nc1ccc2ccccc2c1)c1ccc(-c2cnc(C3CC3)o2)cc1", "growth": "9.69% (active)"},
      {"smiles": "O=c1c2ccccc2n(C[C@H]2CO2)c2ccccc12", "growth": "-14.3% (active)"}
    ]}
  ]
}
